These results are taken from article PMC7155171, “Probing the Open Global Health Chemical Diversity Library for Multistage-Active Starting Points for Next-Generation Antimalarials” (ACS Infectious Diseases, 2020).

The subject of this assay is P. falciparum (NF54) stage V gametocytes. More on the design: Mature stage V gametocyte viability, MitoTracker Red CMXRos high-content imaging. The settings on record: primary screen, n=2, fraction of DMSO control; 72 h, 2 µM; inhibitor.

The full ranking holds about 68,000 compounds; the median of “% viability” is about 1.1, and the lowest 2% start at about 0.96. The full list was thinned out, with the lowest values kept by preference. The numbers are fractions of the control, whatever unit the source prints.

On to `Cc1cc(=O)n(-c2ccc3nnc(C)n3n2)[nH]1` [DDD01038570], for which the “% viability” value came to 1.151%.

Turning to `COc1ccc(-c2c(C(C)C)nn3c(N)c(C#N)nnc23)cc1` [DDD01035184], the “% viability” value stood at 0.9469%.

As to `CN(CCCc1ccccc1)C(=O)CCC1=NC(=C2N=CN=N2)NO1` [DDD01062165], the “% viability” value is on record as 0.9845%.

Turning to `COc1cc2c(cc1-c1nc3c[nH]n(C)c-3n1)OCO2` [DDD01248770], the “% viability” value amounted to 1.141%.

Turning to `Cc1ccc(S(=O)(=O)Cc2noc([C@@H]3C[C@@H](O)CN3C(C)C)n2)cc1` [DDD01025534], the “% viability” value was determined as 1.063%.

Consider `Cc1[nH]n(C2CCS(=O)(=O)C2)c(=O)c1Cc1ccc(Br)cc1` (stereo not shown) [DDD01026979], for which the “% viability” value came out at 1.197%.

Turning to `COc1cc2c(cc1-c1nc3c[nH]n(C(C)C)c-3n1)OCO2` [DDD01249461], the “% viability” value is 1.226%.

For the compound `Cn1nc(C2CC2)c(-c2ccc3c(c2)OCO3)c1N` [DDD01074640], the “% viability” value stood at 1.305%.

As to `Cc1[nH]n(C2CCS(=O)(=O)C2)c(=O)c1Cc1ccccc1` (stereo not shown) [DDD01026976], the “% viability” value is given as 1.15%.

For `Cc1[nH]n(Cc2ccc(F)cc2)c2nnc(N)c1-2` [DDD01012470], the “% viability” value was found to be 1.161%.

For the compound `CCc1cc(=O)n2nc(C3CCCN3C(=O)c3ccccn3)cc2[nH]1` (stereo not shown) [DDD01057178], the “% viability” value is 1.278%.

With `Cc1nc(N2CCCC2)ncc1-c1cc(=O)n2ncnc2[nH]1` [DDD01038581], the “% viability” value worked out at 1.014%.

`COCC(=O)Nc1[nH]nc2c1c(C)nn2Cc1cccc(OC)c1` [DDD01063147]: the “% viability” value stood at 1.204%.

As to `CCn1[nH]cc2nc(-c3cc4c(cc3OC)OCO4)nc1-2` [DDD01244413], the “% viability” value is reported as 1.126%.

In the case of `Cc1cc(=O)n2nc(C3CCN(C(=O)c4ccccn4)CC3)cc2[nH]1` [DDD01057174], the “% viability” value is 1.036%.

Turning to `COc1cccc(F)c1-c1nc2c(C3CC3)[nH]n(C)c-2n1` [DDD01246655], the “% viability” value was 1.144%.

For `Cc1ncsc1C(=O)N1CCCCC1c1cc2[nH]c(C)c(C)c(=O)n2n1` (stereo not shown) [DDD01059037], the “% viability” value stood at 1.19%.

For the compound `CCc1ccc(C(C)NC(=O)CCC2=NC(=C3N=CN=N3)NO2)cc1` (stereo not shown) [DDD01068289], the “% viability” value amounted to 1.032%.

Turning to `Cc1ncc(CN2CCc3[nH]c4cc(C(C)(C)C)nn4c(=O)c3C2)n1C` [DDD01058400], the “% viability” value came to 1.122%.

Consider `COc1ccc(-c2c(C)nn3c(N)c(C#N)nnc23)cc1` [DDD01035158], for which the “% viability” value came out at 1.096%.

Consider `COCCC(=O)N1Cc2[nH]c3c(C)c(-c4cccs4)nn3c(=O)c2C1` [DDD01056578], for which the “% viability” value is reported as 1.121%.

With `Cc1ccc(CN2CCc3c([nH]c4cc(C5CC5)nn4c3=O)C2)s1` [DDD01058491], the “% viability” value came out at 1.123%.

For the compound `Cc1nc(O)cc(CCNC(=O)CC[C@@H]2CCCN3CCCC[C@H]23)n1` [DDD01256003], the “% viability” value is listed as 1.201%.

In the case of `COCCC(=O)N1CCC(c2cc(=O)n(C)[nH]2)C1` (stereo not shown) [DDD01060470], the “% viability” value was 1.179%.

For `CCc1cc(=O)n2nc(C3CCN(C(=O)c4ccccn4)CC3)cc2[nH]1` [DDD01057364], the “% viability” value is 1.067%.

For `COc1cc2c(cc1-c1nc3c[nH]n(C(C)C4CC4)c-3n1)OCO2` (stereo not shown) [DDD01244142], the “% viability” value worked out at 1.215%.

Regarding `Cn1ccc(C(=O)N2CCCC(c3cc(=O)n(C)[nH]3)C2)n1` (stereo not shown) [DDD01060541], the “% viability” value turned out to be 0.9912%.

On to `CCCn1ncc(-c2nc3c[nH]n(CC)c-3n2)c1C` [DDD01252709], for which the “% viability” value was found to be 1.088%.

Consider `CCn1[nH]cc2nc(-c3ccc(OC)c(COC)c3)nc1-2` [DDD01253750], for which the “% viability” value amounted to 1.204%.

For the compound `Cc1[nH]n(C2CCS(=O)(=O)C2)c(=O)c1Cc1ccccc1Cl` (stereo not shown) [DDD01026964], the “% viability” value came out at 1.154%.

With `Cc1[nH]c2cc(C3CCN(Cc4cccc(F)c4F)C3)nn2c(=O)c1C` (stereo not shown) [DDD01270135], the “% viability” value is on record as 0.8996%.

For the compound `CCc1nn2c(N)c(C#N)nnc2c1-c1ccc(OC)cc1` [DDD01035159], the “% viability” value came out at 1.1%.

For the compound `Clc1cccc(-c2cccc(N3CCC(NC4CCOCC4)CC3)c2)c1` [DDD01252000], the “% viability” value was 1.106%.

`Cc1[nH]n(C2CCCC2)c2nc(C(C)(C)CN3CCN(C)CC3)nc1-2` [DDD01248613]: the “% viability” value came to 1.14%.

For `Cc1[nH]n(C2CCCCC2)c2nc(C(C)(C)CN3CCOCC3)nc1-2` [DDD01254749], the “% viability” value is on record as 1.099%.

On to `COc1cc2c(cc1-c1nc3c[nH]n(C(C)C(C)C)c-3n1)OCO2` (stereo not shown) [DDD01255421], for which the “% viability” value is 1.199%.

With `Cc1[nH]n(-c2ccccc2)c2nc(C(C)(C)CN3CCN(C)CC3)nc1-2` [DDD01252143], the “% viability” value is recorded as 1.131%.

Turning to `COc1ccc(F)cc1-c1nc2c(C3CC3)[nH]n(C)c-2n1` [DDD01250494], the “% viability” value came to 1.074%.

As to `Cc1[nH]n(-c2ccc(F)cc2)c2nnc(N)c1-2` [DDD01065623], the “% viability” value worked out at 1.104%.

For `Cc1[nH]c2cc(C3CCN(Cc4ccccc4F)C3)nn2c(=O)c1C` (stereo not shown) [DDD01060615], the “% viability” value was found to be 0.9944%.
